Bioassay records deposited in PubChem BioAssay by several laboratories.
Hits are enriched below; roughly 1.8% of the tested compounds scored in any of these assays.
Bim-Mcl-1 – inhibitors of Bim-Mcl-1 interaction, human; Bead-based flow cytometry, Bim peptide-Mcl-1 binding; inhibition, % at 10 µM; hit rate 0.1% among 190,000; in the data active means inhibition above about 40%;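 further: 0% = no compound tracer wells and 100% = peptide blocker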
Mcl1 Noxa PPI – disrupts binding of human Mcl-1 to Noxa peptide; Q07820; AID 1022; hit rate 1.5% among 220,000; inhibition, % at 21.7 µM; TR-FRET Mcl-1/Noxa peptide binding, 2 h;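 active means compounds that cut the protein-peptide binding signal by more than 50% relative to plate controls in a single-dose test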;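 further: His-tagged Mcl-1 with rhodamine Noxa BH3 peptide and terbium anti-His antibody; 0% = Mcl-1 plus Noxa peptide wells and 100% = peptide-only wells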
TLR9-MyD88 inh – TLR9-MyD88 interaction inhibition. CHO BLA complementation TLR9-MyD88, CCF4 FRET ratio. inhibition, % at 4.98 µM. hit rate 0.21% among 340,000. AID 504734;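 active means inhibition above the mean over all tested compounds plus 3 SD, cut at about 21% in these data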;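 further: 0% = DMSO only wells and 100% = clavulanate BLA inhibitor control wells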
TLR4 MyD88 comp – blocks binding of human TLR4 to MyD88 | HeLa CL3-4 TLR4/MyD88 BLA complementation, FRET ratio | AID 861 | O00206+Q99836 | hit rate 0.18% among 200,000 | inhibition, % at 8.4 µM; in the data active means inhibition above about 25%;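 further: 0% = vehicle and 100% = reference inhibitor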
Mcl1-Bid inh – Mcl-1/Bid interaction inhibition; Q07820; TR-FRET Mcl-1/Bid-Dy647 peptide binding, 1536-well; hit rate 0.97% among 220,000; AID 1021; inhibition, % at 21.7 µM;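 active means compounds that cut the binding signal by more than half at the single screening dose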;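 further: His-tagged Mcl-1 with europium anti-His antibody binding Bid BH3 peptide; 0% = Mcl-1 plus peptide wells and 100% = peptide-only wells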
NOD2-RIPK2 inh – inhibitors of human NOD2-RIPK2 interaction. O43353. CHO BLA complementation NOD2-RIPK2, CCF4 ratio. inhibition, % at 4.98 µM. hit rate 0.38% among 360,000. AID 624267; in the data active means inhibition above about 21%;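 further: 0% = vehicle only and 100% = reference blocker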
TLR4-MyD88 conf – TLR4-MyD88 interaction inhibition confirmed | shares compounds with TLR4 MyD88 comp | HeLa CL3-4 BLA complementation, CCF4 FRET ratio | inhibition, % at 8.4 µM | hit rate 50% among 350 | AID 941;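 active means mean inhibition across three repeat runs above about 25% carried over from the earlier screen, limit read from the data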;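 further: plate controls were DMSO only for no effect and clavulanic acid blocking BLA at full dose for full effect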
BLA inhibitor ct – beta-lactamase inhibition flagged in TLR4-MyD88 counter-screen. shares compounds with TLR4 MyD88 comp. hit rate 63% among 350. HeLa BLA reporter, CCF4 FRET ratio. inhibition, % at 8.4 µM;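 active means mean inhibition over three repeats above about 26% taken from the earlier screen, limit read from the data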;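 further: HeLa cells stably expressing beta-lactamase reporter as counterscreen for TLR4-MyD88 inhibitors; 0% = DMSO and 100% = clavulanic acid full inhibition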
* = called active by the depositor.

Results for O=C1NC(=S)/C(=C\c2ccc(-c3ccccc3Cl)o2)S1 ?
Bim-Mcl-1: -2; Mcl1 Noxa PPI: 100*; TLR9-MyD88 inh: -4; TLR4 MyD88 comp: 2; Mcl1-Bid inh: -28; NOD2-RIPK2 inh: -1

What do the screens show for `O=C(O)c1cccc(-n2cccc2C=C2C(=O)c3ccccc3C2=O)c1`?
Bim-Mcl-1: 27; Mcl1 Noxa PPI: 26; TLR9-MyD88 inh: -1; TLR4 MyD88 comp: 4; Mcl1-Bid inh: -113; NOD2-RIPK2 inh: 0

Results for CC(/C=C1\SC(=S)N(NS(=O)(=O)c2ccc(C)cc2)C1=O)=C\c1ccccc1 ?
Mcl1 Noxa PPI: 94*; TLR9-MyD88 inh: 0; Mcl1-Bid inh: 66*; NOD2-RIPK2 inh: 5

What do the screens show for `Cc1ccc(C(=O)N/N=C(\CC(C)C)c2ccccc2)cc1`?
Bim-Mcl-1: -4; Mcl1 Noxa PPI: 8; TLR9-MyD88 inh: 1; TLR4 MyD88 comp: 1; Mcl1-Bid inh: -6; NOD2-RIPK2 inh: -6

Results for O=c1c(Br)c(Br)cnn1-c1ccccc1 ?
Bim-Mcl-1: -1; Mcl1 Noxa PPI: 10; TLR9-MyD88 inh: 9; TLR4 MyD88 comp: 35*; Mcl1-Bid inh: -18; NOD2-RIPK2 inh: 19; TLR4-MyD88 conf: 20; BLA inhibitor ct: -6

What do the screens show for `O=C(Cc1ccccc1F)NCC1(N2CCOCC2)CCCCC1`?
Mcl1 Noxa PPI: 60*; TLR9-MyD88 inh: -3; Mcl1-Bid inh: -11; NOD2-RIPK2 inh: -12

What do the screens show for `CC(C)CSC1=NSC2=NC(=O)/C(=C\c3coc4ccccc4c3=O)C(=N)N12`?
Mcl1 Noxa PPI: 15; TLR9-MyD88 inh: 9; TLR4 MyD88 comp: 43*; Mcl1-Bid inh: 5; NOD2-RIPK2 inh: 17; TLR4-MyD88 conf: 14; BLA inhibitor ct: 31*

What do the screens show for `COc1ccc(N2CCN(c3nc4ccccn4c(=O)c3/C=C(\C#N)S(=O)(=O)c3ccccc3)CC2)cc1`?
TLR9-MyD88 inh: -9; NOD2-RIPK2 inh: -3

What do the screens show for `CCCc1cc(=O)oc2cc(C)cc(OC(C)C(=O)NCCCn3ccnc3)c12` (stereo not drawn)?
TLR9-MyD88 inh: -13; NOD2-RIPK2 inh: -2

What do the screens show for `COC(=O)[C@]12CCCCC=C1N(Cc1cccc3ccccc13)C(=O)[C@H](CC(=O)NCCc1ccccc1OC)C2`?
NOD2-RIPK2 inh: 0

Results for Cc1ccc(OCCCC(=O)N(C)CC(=O)Nc2c(C)cccc2C)cc1 ?
TLR9-MyD88 inh: -17; NOD2-RIPK2 inh: -5

Results for Clc1ccc(CSc2nnc(CN3CCOCC3)n2-c2ccccc2)cc1Cl ?
Bim-Mcl-1: 0; Mcl1 Noxa PPI: -5; TLR9-MyD88 inh: 5; TLR4 MyD88 comp: 26*; Mcl1-Bid inh: -1; NOD2-RIPK2 inh: -5; TLR4-MyD88 conf: -6; BLA inhibitor ct: -1

How did O=C(Nc1nccs1)c1cccc(N2C(=O)c3cccc4c([N+](=O)[O-])ccc(c34)C2=O)c1 do in these assays?
Bim-Mcl-1: 0; Mcl1 Noxa PPI: 93*; TLR9-MyD88 inh: 0; TLR4 MyD88 comp: 28*; Mcl1-Bid inh: 101*; NOD2-RIPK2 inh: -4; TLR4-MyD88 conf: 21; BLA inhibitor ct: 32*

Results for Cc1ccc(S(=O)(=O)NCc2cccnc2)cc1C(=O)NC1CCCCC1 ?
TLR9-MyD88 inh: 0; NOD2-RIPK2 inh: -1

Results for O=C(Nc1ccccc1)C1CCN(C(=O)c2ccc([N+](=O)[O-])cc2)CC1 ?
Bim-Mcl-1: 3; Mcl1 Noxa PPI: 0; TLR9-MyD88 inh: 2; TLR4 MyD88 comp: 12; Mcl1-Bid inh: -15; NOD2-RIPK2 inh: -4

What do the screens show for `Cc1ccc(S(=O)(=O)NC(=O)C2(C)CCN2C(=O)c2ccccc2CCc2ccccc2)nc1` (stereo not drawn)?
NOD2-RIPK2 inh: 5

Results for CC(=O)c1c(C)n([O-])c2cc(F)c(F)cc2[n+]1=O ?
Bim-Mcl-1: 3; Mcl1 Noxa PPI: -7; TLR9-MyD88 inh: 5; TLR4 MyD88 comp: 28*; Mcl1-Bid inh: -12; NOD2-RIPK2 inh: 10; TLR4-MyD88 conf: 26*; BLA inhibitor ct: 12
